For this assay, the system named is VDR:RXRa (NR concentration 270 nM, RXRa partner concentration 90 nM). The experiment in a line: PBM binding z-score (relative to random genomic background probes); higher = stronger binding; sequences stand for … in GC…GCGATTGACAGCGTAGAATGAAGG
How it is done: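 Protein-binding microarray (Agilent 4x180K custom design, double-stranded 60-nt probes: 5' GC cap, 34-nt variable region, 24-nt constant primer region; full probe sequence given). Purified or IVT nuclear receptor:RXRα heterodimers (3:1 NR:RXRα, mostly 270:90 nM) or homodimers were incubated for 1 h in PBS with 2% milk and no ligand, then detected with Alexa488 antibodies. Fluorescence from o1-orientation probes (~5 replicates averaged) was converted to z-scores against 500 random hg19 background probes. Variable regions are seed direct-repeat (DR0–DR5) sites, all their single-nucleotide variants and half-site ablations.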
Sequence CCTACTGGGCCAAAAAGGTCAATGATGCCGATAA yielded a PBM binding z-score of 4.18.

TCTTGTAGATCAAGCATGTTAAGAAAGCCTGAGT registered a PBM binding z-score of 0.348.

In the case of GCTAGCAGGCCATTTGGGTCAATCAATGACGGGC, the PBM binding z-score worked out at 0.778.

Sequence CCTCGTAGGACAACAGGAGGTCAGAGCTGCCAGA yielded a PBM binding z-score of 1.64.

CCTACTGGGCCAAGGTCATTGGTCAGTCAAAGCA gave a PBM binding z-score of 3.39.

As to CCCAGTTGGTCAGGAGGTCACACACCGGATATGA, the PBM binding z-score came out at 3.96.

TCCGCTAGGTCAGTTGGTCAGCTAACGAGCTGCC returned a PBM binding z-score of 0.232.

For CCGACTGGGGCAAAAGTTACCATACTCAGTACGA, the PBM binding z-score was -0.267.

CGTCCAAGGGCAGAGAGGTCAGTGAATGCCGAGT: the PBM binding z-score turned out to be 5.05.

For CCTACTGGGCCACGGTCATTGATCAGTCAAAGCA, the PBM binding z-score was -0.388.

Take GCTCACGGGTCAAAGGTTATAGCATGAATAGAAT: the PBM binding z-score is 5.38.

As to TCATAAAGGTAAAAGGTGAAAGTCGGTGTGGTAA, the PBM binding z-score was found to be 1.89.

Turning to TCATCTAGGTAAAGGTGAAAGTCGAACGATATGA, the PBM binding z-score stood at 0.95.

ATCGAAAGGTCGAGGTGCGTATAGAGAAAGGGAA showed a PBM binding z-score of 2.16.

CGAATTAGGTCATTGACAGGACAGTGAATAGTAA gave a PBM binding z-score of 2.3.

Turning to CGAACTACGTCAAGGACAGTGAATCTCCGCACGC, the PBM binding z-score was -0.475.

AGTTAAAGTTCACTAGGTAACGTAAGATTCAGCT had a PBM binding z-score of 3.64.

Sequence ACAGACAGTTGATGAAGGTAACTCAGGCTATCAT registered a PBM binding z-score of 0.101.

Take CCAGACAGGTGAGACGGTAACTCAGCCTCGATTA: the PBM binding z-score is -0.29.

With CCAGACAGGTGAAAGCTAACTCAGTCTGGTACGC, the PBM binding z-score was -0.274.

Take GCTGCTAGGGCAGGTTGGTCAGCTAACGGGTACG: the PBM binding z-score was -0.775.

Regarding TCTTGTAGATCAGGCAGGTTAAGAAAGCCTGAGT, the PBM binding z-score worked out at 0.268.

ATCGACAGGTCGACGAGGTGAGTATACACCGTTT came in with a PBM binding z-score of 2.85.

For CGAACTAGGTCATCCAGGACAGTGGATACATTGA, the PBM binding z-score is 4.5.

Turning to CCGACTGGGGCATATGGTTACCATAAGCCAGCCC, the PBM binding z-score is -0.695.

The sequence CCGACTGGGGAAAGGTTACCATAACGCACAGCCA yielded a PBM binding z-score of 0.901.

With CGAACTGGGTCATCCAGGACAGTGAATACATTGA, the PBM binding z-score was 4.54.

The sequence ACTAGTTGGTCAGCTGAGGTCTCACACAATTCGG had a PBM binding z-score of 0.0458.

CCTCGGAGGACAGAAGGTCAGGGCTGTCCGCTTT returned a PBM binding z-score of 0.967.

Sequence ATATGTAGGTTAAGGGTGATTCAGGTTGGTTCGC returned a PBM binding z-score of 1.68.

For AGAATGAGGTTATTAAGATCAGGAAATTGCGGTC, the PBM binding z-score was found to be 2.43.

The sequence ATCTCTAGGTAACCAAGTTCAGTGCATGCCGAAC showed a PBM binding z-score of 4.21.

CCTATCAGTTGACCATAAGGGCAACCGAAGCTCG yielded a PBM binding z-score of 0.912.

With GGAACGAGGACATTCGAGTTGATAGCATGGCGAT, the PBM binding z-score came to 0.922.

CCTACTGGGCCAAAAAGGTCATTGGTGCCGATAA showed a PBM binding z-score of 5.2.

Regarding CCTCGGAGGACAACAGGAGGTCAGTGCTGCCAGA, the PBM binding z-score came to 1.59.

Consider TCATATAGGTAAAGGTGTAAGTCGAACGATATGA, for which the PBM binding z-score turned out to be 0.297.

Turning to TAGCCTAGGTCAGATCGGGCCAGTGTACGCTATA, the PBM binding z-score is 0.494.

The sequence CGTCCAAGGTCAGAGGAGGTCAGTGAAGACAGAT yielded a PBM binding z-score of 5.98.

The sequence TTCCCAAGGTGAAGGTCGTTGATCCCTCTGTAGA gave a PBM binding z-score of 1.22.

These data come from the supplement of paper PMC6555819.
